A selection: hits, their analogues and other compounds. The true share with any hit is near 1.8%.
LANA-H2A inh – blocks KSHV LANA binding to histone H2A/H2B | cell-free LANA-H2A/H2B peptide, fluorescence polarization | Q9QR71 | 320,000 tested, 0.6% active | inhibition, % (test concentration not listed); in the data active = inhibition mostly above about 10%, no sharp cut-off; inactive = mostly below about 6.7%
PKD1 inh – blocks activity of human protein kinase D1; Q15139; PKD1 kinase fluorescence polarization assay; inhibition, % (no concentration beside the values); 200,000 tested, 0.056% active
VLA-4 inh – inhibition in a human VLA-4 binding assay; VLA-4 expressing cells, ligand binding flow cytometry; P13612; 330,000 tested, 0.2% active; inhibition, % (about 7 µM as worked out from the volumes in the protocol)
HDAC3 inh – inhibitors of human histone deacetylase 3 | inhibition, % at 8.3 µM | O15379 | recombinant HDAC3, fluorogenic peptide/trypsin coupled, fluorescence | AID 2718 | 320,000 tested, 0.15% active; in the data active = inhibition above about 26%, passing the limit was not always enough; inconclusive = no clear call, values can overlap the other calls
GRK2 aptamer HTS – blocks RNA aptamer binding to human GRK2; inhibition of aptamer binding, % at 10 µM; AID 488847; 330,000 tested, 0.59% active; bead flow cytometry, FAM-aptamer displacement from GRK2;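 active = inhibition of aptamer binding above 40%, roughly 3 SD of noise, on plates passing a quality check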;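 note: median bead fluorescence of bound FAM aptamer so fluorescent compounds give negative values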
Target sequence (P25098 whole entry, looked up): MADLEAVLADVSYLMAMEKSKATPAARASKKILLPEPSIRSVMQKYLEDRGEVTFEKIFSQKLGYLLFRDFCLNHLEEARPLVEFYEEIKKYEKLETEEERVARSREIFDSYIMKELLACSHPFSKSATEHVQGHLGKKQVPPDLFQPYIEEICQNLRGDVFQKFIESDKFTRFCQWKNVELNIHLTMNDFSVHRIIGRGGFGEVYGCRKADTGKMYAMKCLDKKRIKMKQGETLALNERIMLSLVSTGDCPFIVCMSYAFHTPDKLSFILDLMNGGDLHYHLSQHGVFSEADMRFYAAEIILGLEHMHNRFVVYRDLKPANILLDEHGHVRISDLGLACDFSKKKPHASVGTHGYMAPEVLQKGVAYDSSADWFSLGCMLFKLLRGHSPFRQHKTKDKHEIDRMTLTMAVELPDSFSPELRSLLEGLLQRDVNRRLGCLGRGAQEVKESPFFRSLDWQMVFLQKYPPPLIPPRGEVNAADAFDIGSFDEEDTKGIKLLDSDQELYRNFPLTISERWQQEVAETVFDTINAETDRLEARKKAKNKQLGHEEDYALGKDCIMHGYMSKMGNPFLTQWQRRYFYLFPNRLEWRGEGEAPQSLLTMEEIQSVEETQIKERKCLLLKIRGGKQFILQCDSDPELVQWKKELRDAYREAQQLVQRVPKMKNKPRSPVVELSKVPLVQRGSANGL
Pemphigus Ab inh – human desmoglein-3 autoantibody binding inhibition; binding (percent of control), % at 10 µM; DSG3-coupled beads, scFv-anti-DSG3-GFP binding, flow cytometry; active compounds read low; 310,000 tested, 0.48% active; P32926;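 active = binding more than 3 SD below its plate's average and above zero; inconclusive = below that plate limit but binding exactly zero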;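 note: hits lower antibody fragment binding to DSG3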
* = called active by the depositor; ? = inconclusive; . = no result shown. Cut-off read from the data, not from the text of the source, unless noted: active = inhibition above about 50%; inactive = the rest.

SMILES | LANA-H2A inh | PKD1 inh | VLA-4 inh | HDAC3 inh | GRK2 aptamer HTS | Pemphigus Ab inh
O=C(c1cnn(C(=O)c2ccco2)c1)c1ccccc1O | 2 | . | 20 | 5 | 7 | ?
O=C(O)c1ccccc1NS(=O)(=O)c1cccc(-n2sc3ccccc3c2=O)c1 | 3 | . | 11 | 54* | 4 | 46*
CCC(C)Nc1nc2c(c(=O)n(C)c(=O)n2C)n1Cc1ccc(Cl)cc1 (centres undefined) | -5 | . | -2 | 2 | 0 | 96
COc1ccc(C=NCC2OCCc3ccccc32)cc1OC (centres undefined) | 0 | 0 | 3 | 4 | 0 | 87
O=C(CSc1ccc(Cl)cc1)Nc1cccc(-c2nc3ccccc3[nH]2)c1 | . | 8 | 15 | . | 0 | 66*
CN(C)CCNC(=O)C1CC(=O)N(c2ccc(F)c(Cl)c2)C1 (centres undefined) | 94* | -2 | 2 | 1 | 0 | 102
CC(C(=O)Oc1ccc2c(c1)OCO2)N1C(=O)c2ccccc2C1=O (centres undefined) | 21* | -6 | 5 | 6 | 0 | .
COc1ccc(C(=O)NCCS(=O)(=O)N2CCCC2)cc1 | 2 | . | -3 | 1 | 0 | 128
COc1ccccc1/C=C/C(=O)OC(C)CN1CCCCC1 (centres undefined) | -1 | . | 10 | -7 | 0 | 89*
CC1CCCCN1Cc1nc2c(c(=O)n(C)c(=O)n2C)n1CCCc1ccccc1 (centres undefined) | -5 | -2 | -12 | 3 | 0 | .
CC1CCN(S(=O)(=O)c2ccc(C(=O)N3CCCC(C(F)(F)F)C3)cc2)CC1 (centres undefined) | 9 | . | 24 | 0 | 0 | ?
CCCCn1c(N)c(N(Cc2ccccc2OC)C(=O)c2ccc([N+](=O)[O-])s2)c(=O)[nH]c1=O | -2 | . | 8 | 3 | 2 | 95
CSc1ccc(C=NNc2ccc(S(=O)(=O)Nc3ccccc3C(=O)O)cc2[N+](=O)[O-])cc1 | 2 | . | -1 | ? | 0 | 72*
S=C(S)N1CCCC1 | -4 | . | -3 | -1 | 0 | 88
CCn1c(=O)c(C(=O)NNC(=O)c2ccccc2Br)c(O)c2ccccc21 | 27* | . | -15 | -1 | 1 | 106
N/C(=N\OC(=O)C1CCCCC1)c1cccc([N+](=O)[O-])c1 | 15* | -12 | 18 | 2 | 0 | 98
Cc1nc(C(=O)N2CCc3c([nH]c4ccccc34)C2c2cc(F)ccc2F)cs1 (centres undefined) | 16* | 1 | -13 | 1 | 1 | 94
Cc1cc(NC(=O)CS(=O)(=O)c2cn(Cc3ccc(F)cc3)c3ccccc23)no1 | 1 | -4 | -12 | 2 | 0 | -23*
C=CCn1c(O)c(N=NC(=S)Nc2ccccc2F)c2ccccc21 | 1 | -3 | -22 | 1 | 2 | 3.1*
CCOC(=O)c1[nH]c2ccccc2c1NC(=O)C(CC)CC | -1 | -13 | 26 | -12 | 1 | -14*
CNc1cc(N2CCCC2)ccc1[N+](=O)[O-] | -2 | -1 | 13 | 10 | 5 | 85
COc1ccc(OC)c(C2CC(=O)N3CN(c4cccc(Cl)c4C)CSC3=C2C#N)c1 (centres undefined) | 1 | -2 | -21 | 37* | 2 | 94
CCOc1ncccc1C(=O)OCC(=O)NC1CCCCCC1 | . | . | . | . | . | 101
COCCn1c(/C=C/c2ccccc2)nc2ccccc21 | -127* | -3 | -2 | -23 | 2 | 115
O=C(Nc1ccc(S(=O)(=O)Nc2ncccn2)cc1)C(F)(F)F | 2 | . | 2 | 5 | 3 | 113
SMILES | LANA-H2A inh | PKD1 inh | VLA-4 inh | HDAC3 inh | GRK2 aptamer HTS | Pemphigus Ab inh
COc1cc(NC(=O)CSc2nc(=O)n(CCN3CCOCC3)c3c2CCCC3)cc(OC)c1 | -1 | . | 8 | ? | 0 | 99
O=C(Nc1ccc(S(=O)(=O)Nc2nccs2)cc1)c1cc(-c2ccccn2)nc2ccccc12 | -4 | -3 | 0 | 7 | 1 | 88
Cc1ccnc(NS(=O)(=O)c2ccc(NS(=O)(=O)c3cc(Cl)ccc3Cl)cc2)n1 | 14* | . | 0 | 3 | 0 | 103
C=CCn1c(-c2ccccc2)c[nH]c1=S | -2 | -7 | 13 | -2 | 0 | 98
CC(NC(=O)c1ccc(F)cc1)C(=O)NC1=NCCS1 (centres undefined) | -5 | -4 | -10 | 4 | 0 | 110
CCCNC(=O)CCc1c(C)nc2nc(-c3cc(OC)cc(OC)c3)nn2c1C | -1 | -6 | 0 | 4 | 1 | .
NC(=O)c1ccc(CN2CCc3ccccc3C2)cc1 | 1 | . | -8 | 5 | 0 | 92
Cc1ccc(S(=O)(=O)Oc2ccccc2/C=N/N=C(N)N)cc1 | 38* | -3 | 0 | 12 | 0 | 102
O=C(CNC1CCCCC1)Nc1ccc(Cl)cc1 | 0 | . | 4 | 0 | 7 | 99
Cc1cc(NC(=S)Nc2cccnc2)ccc1Br | 4 | 0 | -1 | 3 | 1 | 114
COc1ccc(C(C)(C)C)cc1NC(=O)c1ccccc1-n1cnnn1 | -1 | . | 0 | 1 | 0 | 101
CCN(C(=O)Cn1cc(C(F)(F)F)ccc1=O)C1CCS(=O)(=O)C1 (centres undefined) | . | . | . | . | . | 98
O=C(N/N=C/c1c[nH]c2ccccc12)c1ccc(Br)cc1 | -1 | . | -2 | 11 | 2 | 108
Cn1cnnc1SCc1cccc(Br)c1 | -5 | -9 | -20 | 2 | 4 | 41*
COC(=O)c1cc(C(=O)NCc2ccccc2)c(=O)[nH]c1C | 2 | 9 | 5 | -6 | 0 | 104
N#CC(=C=[N-])c1nc2ccccc2nc1-[n+]1cccc(NC(=O)c2cccs2)c1 | 7 | . | -32 | -4 | 1 | 51*
CCO[C@@H]1OC(C(=O)O)=C[C@H](c2ccc(Br)cc2)[C@H]1CCCO | 7 | 2 | 38 | 41* | 0 | 103
COc1ccc(C(=O)/C=C/Nc2ccc(S(=O)(=O)Nc3cc(OC)nc(OC)n3)cc2)c(OC)c1 | 17* | . | -5 | -4 | 0 | 98
NC(=O)SCC(=O)Nc1cccc(Cl)c1 | -4 | -1 | -25 | 39* | 2 | 97
CCN(CC)S(=O)(=O)c1ccc(S(=O)(=O)N(Cc2ccccn2)Cc2ccco2)cc1 | -1 | -10 | -2 | 5 | 5 | 103
O=C(CC1SC(N2CCCC2)=NC1=O)Nc1ccc(C(=O)Nc2ncccc2O)cc1 (centres undefined) | 3 | . | 8 | 94* | 1 | 110

Screening data: PubChem BioAssay, several laboratories
